Measured values from PubChem BioAssay (Tox21).
Results filed as inconclusive are left out. The source made the active and inactive calls. Calls come from the whole dose curve.

Legend:
[1] = target: Acetylcholinesterase (Homo sapiens) (UniProt P22303); assay: Acetylcholinesterase (AChE) small molecule antagonists: colormetric cell-based qHTS assay (AID 1347395); note: nearly all actives have a fitted effect of over 30% in size
Procedure, shortened: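 After overnight attachment at 37 C, SH-SY5Y cells get 30 min compound exposure; detection cocktail (acetylthiocholine, DTNB) then incubates 90 min at 37 C, and absorbance reflects AChE-generated thiocholine.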

[2] = target: Acetylcholinesterase (Homo sapiens) (UniProt P22303); assay: Acetylcholinesterase (AChE) small molecule antagonists: enzyme-based qHTS assay (AID 1347397); settings: Potency: AChE enzyme activity inhibition; outcome: AChE enzyme activity inhibition; note: nearly all actives have a fitted effect of over 55% in size
Procedure, shortened: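 Colorimetric DTNB read-out of thiocholine released from acetylthiocholine by recombinant human AChE (50 mU/mL as dispensed). Compounds were preincubated 30 min at RT before substrate/DTNB addition, with a 10 min RT reaction.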

[3] = target: Acetylcholinesterase (Homo sapiens) (UniProt P22303); assay: Acetylcholinesterase (AChE) small molecule antagonists: fluorescence cell-based qHTS assay (AID 1347398); settings: Potency: AChE activity; outcome: AChE activity; note: nearly all actives have a fitted effect of over 50% in size
Procedure, shortened: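 SH-SY5Y, 2,000 cells/well, attached overnight; cmpd 30 min 37 C; acetylthiocholine/Thiolite Green cocktail 40 min RT; fluorescence Ex/Em 490/520 nm.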

[4] = target: Acetylcholinesterase (Homo sapiens) (UniProt P22303); assay: Acetylcholinesterase (AChE) small molecule antagonists: enzyme-based qHTS assay with human liver microsomes (AID 1347399); settings: Potency: qHTS inhibition; outcome: qHTS inhibition; note: nearly all actives have a fitted effect of over 60% in size
Procedure, shortened: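 Recombinant human AChE (50 mU/mL in the enzyme mix) and human liver microsomes (0.25 mg/mL final) were preincubated with compound and NADPH (0.25 mg/mL final) for 30 min at 37 C. Acetylthiocholine/DTNB was then added; thiocholine was read colorimetrically after 10 min at room temperature.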

Measured: Potency

Sequence of Acetylcholinesterase (Homo sapiens) (P22303 whole entry, looked up): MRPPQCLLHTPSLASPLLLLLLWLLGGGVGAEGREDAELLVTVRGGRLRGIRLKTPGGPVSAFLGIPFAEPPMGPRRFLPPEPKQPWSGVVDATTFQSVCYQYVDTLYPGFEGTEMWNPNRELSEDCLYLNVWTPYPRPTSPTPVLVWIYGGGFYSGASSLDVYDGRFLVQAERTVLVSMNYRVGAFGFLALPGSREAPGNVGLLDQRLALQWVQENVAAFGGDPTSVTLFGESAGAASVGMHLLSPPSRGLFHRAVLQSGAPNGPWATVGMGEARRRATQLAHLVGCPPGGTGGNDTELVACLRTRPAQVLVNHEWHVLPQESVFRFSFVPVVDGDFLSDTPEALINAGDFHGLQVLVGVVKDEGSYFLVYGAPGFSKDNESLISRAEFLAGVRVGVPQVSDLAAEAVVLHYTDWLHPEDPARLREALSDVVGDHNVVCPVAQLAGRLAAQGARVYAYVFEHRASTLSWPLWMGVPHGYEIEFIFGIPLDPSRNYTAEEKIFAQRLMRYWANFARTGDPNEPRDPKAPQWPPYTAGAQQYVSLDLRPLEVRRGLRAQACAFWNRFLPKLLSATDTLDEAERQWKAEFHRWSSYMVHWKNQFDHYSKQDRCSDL

C[C@]12CC[C@@H]3c4ccc(O)cc4C[C@@H](CCCCCCCCCS(=O)CCCC(F)(F)C(F)(F)F)[C@H]3[C@@H]1CC[C@@H]2O (stereo not given in full)
inactive: [1] | [2] | [3] | [4]

CCCCNS(=O)(=O)c1ccccc1
inactive: [1] | [2] | [3] | [4]

O=c1oc2cc(O)ccc2c2oc3cc(O)ccc3c12
inactive: [1] | [2] | [3] | [4]

O=C(OCC1(COC(=O)c2cccnc2)CCCC(COC(=O)c2cccnc2)(COC(=O)c2cccnc2)C1O)c1cccnc1
inactive: [1] | [2] | [3] | [4]

c1cc[c]([Bi]([c]2ccccc2)[c]2ccccc2)cc1
inactive: [1] | [2] | [3] | [4]

Cc1occc1SSc1ccoc1C
inactive: [1] | [2] | [3] | [4]

OC[C@@H](O)C(O)[C@@H](O)CO (stereo not given in full)
inactive: [1] | [2] | [3] | [4]

O=C(O)c1ccc(O)cc1
inactive: [1] | [2] | [3] | [4]

CCC(C)C(C)=O (stereo not given)
inactive: [1] | [2] | [3] | [4]

O=C1Cc2cc(Cl)ccc2N1
inactive: [1] | [2] | [3] | [4]

O=CNNC=O
inactive: [1] | [2] | [3] | [4]

COc1ccc2c(c1)c(CC(=O)OCC(=O)O)c(C)n2C(=O)c1ccc(Cl)cc1
inactive: [1] | [2] | [3] | [4]

CCCCCCCCCCCCCCC(=O)O
inactive: [1] | [2] | [3] | [4]

O=C(NCCc1c[nH]c2ccccc12)c1cccnc1
inactive: [1] | [2] | [3] | [4]

NCCCN(CCO)CCO
inactive: [1] | [2] | [3] | [4]

CC(=O)SCc1ccco1
inactive: [1] | [2] | [3] | [4]

C[C@H]1[C@H]2CC[C@H]3[C@@H]4CC=C5C[C@@H](N(C)C)CC[C@]5(C)[C@H]4CC[C@]23CN1C
inactive: [1] | [2] | [3] | [4]

CC(C)c1cc(C(C)C)cc(C(C)C)c1
inactive: [1] | [2] | [3] | [4]

O=C1NC(c2ccccc2)(c2ccccc2)C(=O)N1COP(=O)(O)O
inactive: [1] | [2] | [3] | [4]

CCCc1cc(=O)[nH]c(=S)[nH]1
inactive: [1] | [2] | [3] | [4]

CC(C)NC(=O)c1ccccc1N
inactive: [1] | [2] | [3] | [4]

CCOC(=O)C1=C[C@]2(CC)CCCN3CCc4c(n1c1ccccc41)[C@@H]32
inactive: [1] | [2] | [3] | [4]

CCCCCCCC(=O)OCC(O)CO (stereo not given)
inactive: [1] | [2] | [3] | [4]

CCCC(=O)C(C)=O
inactive: [1] | [2] | [3] | [4]

CCCCCCC
inactive: [1] | [2] | [3] | [4]

c1ccc(SCCSc2ccccc2)cc1
inactive: [1] | [2] | [3] | [4]

CC1(O)CSC(C)(O)CS1 (stereo not given)
inactive: [1] | [2] | [3] | [4]

CC1=CCC2CC1C2(C)C (stereo not given)
inactive: [1] | [2] | [3] | [4]

C=CC(=O)OCC(CO)(COC(=O)C=C)COC(=O)C=C
inactive: [1] | [2] | [3] | [4]

COc1ccc2[nH]cc(CCNC(C)=O)c2c1
inactive: [1] | [2] | [3] | [4]

CC(=O)Oc1ccc(C(=C2CCCCC2)c2ccc(OC(C)=O)cc2)cc1
inactive: [1] | [2] | [3] | [4]

Cc1cc(C)c(N)c(Cl)c1
inactive: [1] | [2] | [3] | [4]

C[C@H]1[C@H](NC(=O)/C(=N/OC(C)(C)C(=O)O)c2csc(N)n2)C(=O)N1S(=O)(=O)O (stereo in doubt)
inactive: [1] | [2] | [3] | [4]

C1CCSC1
inactive: [1] | [2] | [3] | [4]

CC(=O)N1CCN(c2ccc(O)cc2)CC1
inactive: [1] | [2] | [3] | [4]

CCCCCCCCCCCCCCCC(=O)OC[C@H](O)[C@H]1OC(=O)C(O)=C1O
inactive: [1] | [2] | [3] | [4]

Cc1c(N(C)CS(=O)(=O)O)c(=O)n(-c2ccccc2)n1C
inactive: [1] | [2] | [3] | [4]

c1ccc2c(c1)c1cccc3ccc4cccc2c4c31
inactive: [1] | [2] | [3] | [4]

C=CCCCCCCCCCC
inactive: [1] | [2] | [3] | [4]

Cc1ccc(S(=O)(=O)N=C=O)cc1
inactive: [1] | [2] | [3] | [4]

CC(=O)Nc1ccc(S(=O)(=O)Nc2ccc([N+](=O)[O-])cc2)cc1
inactive: [1] | [2] | [3] | [4]

c1cnccn1
inactive: [1] | [2] | [3] | [4]

CNC(=S)NN
inactive: [1] | [2] | [3] | [4]

CC(C)(O)C#CC(C)(C)O
inactive: [1] | [2] | [3] | [4]

O=C(Cn1ccnc1[N+](=O)[O-])NCc1ccccc1
inactive: [1] | [2] | [3] | [4]

Cc1nc2ccccc2s1
inactive: [1] | [2] | [3] | [4]

CCCNC(C)(C)COC(=O)c1ccccc1
inactive: [1] | [2] | [3] | [4]

O=C1O[C@H]([C@H](O)CO)C(O)=C1O
inactive: [1] | [2] | [3] | [4]

O=C(O)CC(O)C(=O)O (stereo not given)
inactive: [1] | [2] | [3] | [4]

O=c1cc(-c2ccc(O)cc2)oc2cc(O)cc(O)c12
inactive: [1] | [2] | [3] | [4]

CC(C)C(=O)Nc1ccc([N+](=O)[O-])c(C(F)(F)F)c1
inactive: [1] | [2] | [3] | [4]

Cc1cc(O)c(Cl)c(C)c1Cl
inactive: [1] | [2] | [3] | [4]

CC(=O)N[C@H]1[C@H]([C@H](O)[C@H](O)CO)OC(C(=O)O)=C[C@@H]1N=C(N)N
inactive: [1] | [2] | [3] | [4]

Oc1ccc(Oc2ccccc2)cc1
inactive: [1] | [2] | [3] | [4]

CCCCC[Si](OCC)(OCC)OCC
inactive: [1] | [2] | [3] | [4]

CCCCCCCCCCC1CO1 (stereo not given)
inactive: [1] | [2] | [3] | [4]

Cc1ncc[nH]1
inactive: [1] | [2] | [3] | [4]

CCC(C)OC(=O)N1CCCCC1CCO (stereo not given)
inactive: [1] | [2] | [3] | [4]

CNc1ncnc2nc[nH]c12
inactive: [1] | [2] | [3] | [4]

CC(=O)OC1CC(C)OC(C)O1 (stereo not given)
inactive: [1] | [2] | [3] | [4]
